Data from the antibiotic and cytotoxicity screens of Wong et al. (2023).
Hit rate of the full screen: of about 39,000 compounds, about 3,300 (8.5%) were called active. Many of the other results were omitted from the sample, so actives are more common in it than they were.

tested on: HepG2; assay: cytotoxicity call (relative viability < 0.9); settings: 10 µM

Row | Compound | cytotoxicity call
1 | C=C1CC[C@@H]2C(C)(C)CCC[C@@]2(C)[C@@H]1CC/C(C)=C/C(=O)OC | inactive
2 | C[C@@H]1CN([C@H](C)CO)C(=O)c2ccccc2-c2ccccc2CO[C@H]1CN(C)C(=O)Nc1ccccc1C(F)(F)F | inactive
3 | COC(=O)[C@@H](N)Cc1ccc(O)c(O)c1 | inactive
4 | C=CCOC(=O)[C@H]1[C@@H]2C(=O)O[C@@H](c3ccccc3)[C@@H](c3ccccc3)N2[C@@H](c2ccc(OCCOC(=O)[C@H]3C[C@H]4C(=O)N[C@@H](CC(C)C)C(=O)N4[C@H]3c3ccc(O)cc3)cc2)[C@]12C(=O)Nc1ccc(I)cc12 | inactive
5 | C[C@@H]1CN([C@H](C)CO)C(=O)Cc2cc(NC(=O)Nc3ccc(C(F)(F)F)cc3)ccc2O[C@@H]1CN(C)Cc1ccc(C(F)(F)F)cc1 | active
6 | COc1cc(OC)c2c(c1)OC(c1ccccc1)CC2=O (centres undefined) | inactive
7 | COCCNCc1ccc(-c2cc3nccc(Oc4ccc(NC(=S)NC(=O)Cc5ccc(F)cc5)cc4F)c3s2)nc1 | active
8 | COc1ccc(S(=O)(=O)N(C)C[C@@H]2Oc3ccc(NS(=O)(=O)c4cccs4)cc3C(=O)N([C@@H](C)CO)C[C@@H]2C)cc1 | active
9 | N#CCNC(=O)CN1C(=O)c2ccccc2C1=O | inactive
10 | COc1ccc(NC(=O)Nc2cccc3c2O[C@H](CN(C)Cc2ccc(Cl)c(Cl)c2)[C@H](C)CN([C@@H](C)CO)C3=O)cc1 | inactive
11 | O=C(NCC(F)(F)F)[C@H]1[C@H](CO)[C@H]2Cn3c(cccc3=O)[C@H]2N1C(=O)C1CCC1 | inactive
12 | C[C@@H]1CN([C@H](C)CO)C(=O)c2cc(NC(=O)Nc3ccc(F)cc3)ccc2O[C@@H](C)CCCCO[C@@H]1CN(C)C(=O)C1CCCCC1 | inactive
13 | C[C@@H]1CN([C@H](C)CO)C(=O)c2cc(C#Cc3ccccc3F)cnc2O[C@@H]1CN(C)S(=O)(=O)c1ccccc1 | inactive
14 | COc1ccc(NC(=O)N(C)C[C@@H]2Oc3ccc(NC(=O)CCCCCC(=O)Nc4ccccc4N)cc3CC(=O)N([C@@H](C)CO)C[C@@H]2C)cc1 | inactive
15 | Cc1sccc1-c1csc(N)n1 | inactive
16 | C[C@H](CO)N1C[C@H](C)[C@@H](CN(C)CC2CC2)OCCCC[C@H](C)Oc2ccc(NC(=O)Nc3ccc4c(c3)OCO4)cc2C1=O | inactive
17 | C[C@@H]1CN([C@H](C)CO)C(=O)c2c(c3ccccc3n2C)-c2ccccc2CO[C@H]1CN(C)Cc1ccccc1C(F)(F)F | active
18 | COc1ccc(S(=O)(=O)Nc2ccc3c(c2)C(=O)N([C@@H](C)CO)C[C@H](C)[C@H](CN(C)Cc2ccc(Cl)c(Cl)c2)O3)cc1 | inactive
19 | COC(=O)[C@@H](NC(=O)Cn1cc(C(=O)NO)nn1)c1ccccc1 | active
20 | O=C(CC1CC1)NCc1cnc2n1CCNCC2 | inactive
21 | COc1ccc(CN(C)C[C@H]2Oc3ccc(NS(C)(=O)=O)cc3CC(=O)N([C@H](C)CO)C[C@@H]2C)cc1 | inactive
22 | C[C@H]1CN([C@@H](C)CO)C(=O)Cc2cc(NC(=O)Nc3ccc(C(F)(F)F)cc3)ccc2O[C@H]1CN(C)Cc1ccc(-c2ccccc2)cc1 | active
23 | C[C@H](CO)N1C[C@H](C)[C@H](CN(C)CC2CCCCC2)OCCCC[C@H](C)Oc2ccc(NS(=O)(=O)c3ccc(Cl)cc3)cc2C1=O | active

Row | Compound | cytotoxicity call
24 | CCOC(=O)N1CCC(O)CC1 | inactive
25 | NS(=O)(=O)c1cccc2c1c([N+](=O)[O-])cc1[nH]c(=O)c(=O)[nH]c12 | inactive
26 | O=C1CN(S(=O)(=O)Cc2ccccc2)C[C@H]2[C@H](c3ccc(C#Cc4ccc(F)cc4)cc3)[C@H](CO)N12 | inactive
27 | C[C@H](CO)N1C[C@H](C)[C@@H](CN(C)S(=O)(=O)c2ccc(F)cc2)Oc2ccc(NC(=O)C3CC3)cc2C1=O | inactive
28 | C[C@H]1CCCCO[C@@H](CN(C)C(=O)Nc2cccc3ccccc23)[C@@H](C)CN([C@@H](C)CO)C(=O)c2cc(NS(=O)(=O)c3cccs3)ccc2O1 | inactive
29 | COc1ccc(S(=O)(=O)Nc2ccc3c(c2)C(=O)N([C@H](C)CO)C[C@@H](C)[C@H](CN(C)Cc2ccc(Cl)c(Cl)c2)OCCCC[C@@H](C)O3)cc1 | active
30 | CC(C)CC#Cc1ccc2c(c1)O[C@H](CN(C)C(=O)c1ccccn1)[C@H](C)CN([C@H](C)CO)S2(=O)=O | inactive
31 | Cc1ccc(S(=O)(=O)Nc2ccc3c(c2)C(=O)N([C@@H](C)CO)C[C@@H](C)[C@H](CN(C)Cc2ccc(-c4ccccc4)cc2)O3)cc1 | inactive
32 | C[C@@H]1CCCCO[C@@H](CN(C)S(=O)(=O)c2ccc(F)cc2)[C@H](C)CN([C@H](C)CO)C(=O)c2cc(NC(=O)Nc3ccc(F)cc3)ccc2O1 | active
33 | C[C@@H]1CCCCO[C@@H](CN(C)Cc2ccncc2)[C@@H](C)CN([C@H](C)CO)C(=O)c2cc(NC(=O)C3CCCCC3)ccc2O1 | inactive
34 | Cn1cc(CN2CCC(C(=O)N[C@@H](c3ccc(F)cc3)c3ccc4ccccc4n3)CC2)c2ccccc21 | active
35 | O=c1c(O)c(-c2ccc(O)c(O)c2)oc2c(OC3OC(CO)C(O)C(O)C3O)c(O)cc(O)c12 (centres undefined) | inactive
36 | Cn1c(=O)c2[nH]c(C3CCCC3)nc2n(C)c1=O | inactive
37 | CC(C)NC(=O)Nc1ccc2c(c1)C(=O)N([C@@H](C)CO)C[C@@H](C)[C@H](CN(C)C(=O)Nc1ccc(C(F)(F)F)cc1)OCCCC[C@H](C)O2 | inactive
38 | O=C(CCCCCCC(=O)Nc1ccc([C@H]2C[C@H](c3ccccc3)O[C@H](c3cccc(Oc4ccccc4)c3)O2)cc1)NO | inactive
39 | C[C@H]1CCCCO[C@@H](CN(C)Cc2ccc(C(F)(F)F)cc2)[C@@H](C)CN([C@@H](C)CO)C(=O)c2cc(NC(=O)Nc3ccc4c(c3)OCO4)ccc2O1 | inactive
40 | O=C(CSc1nnc(-c2ccccc2)n1C1CCCCC1)Nc1ccc(S(=O)(=O)Nc2ccccn2)cc1 | inactive
41 | CNc1ncnc2c1ncn2[C@@H]1O[C@H](CO)[C@@H](O)[C@H]1O | inactive
42 | C[C@@H]1CCCCO[C@H](CN(C)Cc2ccc(Cl)c(Cl)c2)[C@@H](C)CN([C@H](C)CO)C(=O)c2cc(NC(=O)Nc3ccccc3)ccc2O1 | inactive
43 | C[C@@H]1CN([C@@H](C)CO)C(=O)Cc2cc(NC(=O)c3ccncc3)ccc2O[C@H]1CN(C)S(=O)(=O)c1ccc(F)cc1 | inactive
44 | C[C@H](C(=O)N(C)C[C@H]1OCc2ccccc2-c2c(n(C)c3ccccc23)C(=O)N([C@@H](C)CO)C[C@@H]1C)c1ccccc1 | active
45 | O=C(CCCCCCC(=O)Nc1ccc([C@@H]2O[C@H](CSc3nc(-c4ccccc4)c(-c4ccccc4)o3)C[C@H](c3ccccc3)O2)cc1)NO | inactive
